Screening results from PubChem BioAssay.
Shown is part of a subset that was picked to be rich in hits.
CHX counter: Cycloheximide Counterscreen for Small Molecule Inhibitors of Shiga Toxin; cell reporter, cycloheximide protein synthesis inhibition counterscreen; AID 2314, 2010; 300,000 tested, 12% active; max response, %; in the data active = max response mostly above about 13%, no sharp cut-off; inactive = mostly below about 14%; also: read at 38.3 µM for the half of the compounds with a filed dose; 0% is about no effect
SARS PLP yeast: qHTS of Yeast-based Assay for SARS-CoV PLP; S. cerevisiae expressing SARS-CoV PLpro, growth rescue; 330,000 tested, 0.19% active; Potency, µM (titrated, usually from 32.9 µM), without a hit: at the top dose activity, positive = growth rescue, most hits filed as activators; calls by dose curve; also: potency is read from the fitted curve at half-maximal effect; 0% is about no effect; nearly all actives have a fitted effect of over 55% in size
Shiga inhibitor: A qHTS for Small Molecule Inhibitors of Shiga Toxin; Vero cells, Shiga toxin protein synthesis inhibition reporter; inhibition, % at 38.7 µM; 290,000 tested, 9.2% active; in the data active = inhibition mostly above about 28%, no sharp cut-off; inactive = mostly below about 43%; also: 0% is about no effect
AMA1 RON2 block: qHTS for Inhibitors of AMA1-RON; Towards Development of Antimalarial Drug Lead: Primary Screen; 360,000 tested, 0.2% active; AlphaScreen AMA1-biotinylated RON2 peptide binding; Plasmodium falciparum AMA1 (3D7) - RON2 peptide interaction; Potency, µM (highest dose often 58.2 µM), for inactives: at the highest dose activity change, negative = inhibition, most hits filed as inhibitors;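 also: potency is read from the fitted curve at half-maximal effect; 0% = vehicle wells and -100% = peptide control; nearly all actives have a fitted effect of over 45% in size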
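AMA1 (3D7) with his tag at 25 nM final met compounds first, then biotinylated RON2 peptide at 25 nM; detection used donor plus acceptor beads, 10 µg/mL apiece, read by AlphaScreen after 30 min at room temperature.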
AmpC inh no detg: qHTS Inhibitors of AmpC Beta-Lactamase (assay without detergent); Potency, µM (series often up to 57.1 µM), for the others: top-dose activity change, negative = inhibition, hits mostly inhibitors; 330,000 tested, 0.52% active; AmpC nitrocefin hydrolysis, absorbance 480 nm, 0.0001% Triton; P00811;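 also: potency is read from the fitted curve at half-maximal effect; plate controls were no compound for no effect and no enzyme for full effect; nearly all actives have a fitted effect of over 20% in size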
Target sequence (P00811 whole entry, looked up): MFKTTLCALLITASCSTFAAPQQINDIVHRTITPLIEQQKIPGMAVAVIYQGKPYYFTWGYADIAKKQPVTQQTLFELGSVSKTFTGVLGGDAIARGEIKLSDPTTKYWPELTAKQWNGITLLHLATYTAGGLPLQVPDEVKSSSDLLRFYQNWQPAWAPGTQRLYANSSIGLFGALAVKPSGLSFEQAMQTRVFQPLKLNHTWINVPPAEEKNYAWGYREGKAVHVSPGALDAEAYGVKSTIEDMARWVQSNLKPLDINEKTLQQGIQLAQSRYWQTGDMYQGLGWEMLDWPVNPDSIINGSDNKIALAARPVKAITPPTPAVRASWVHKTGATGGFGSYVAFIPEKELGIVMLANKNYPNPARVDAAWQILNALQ
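AmpC (5.3 nM in the dispensed reagent) in 20 mM phosphate pH 7.0 with 0.01% (detergent screen) or 0.0001% Triton X-100 was preincubated with compounds for 15 min at room temperature. Nitrocefin was then added from an 800 uM solution, and hydrolysis was followed at 480 nm.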
AmpC inh detg: qHTS Inhibitors of AmpC Beta-Lactamase (assay with detergent). Potency, µM (top dose mostly 114 µM), for the others: at the top dose activity change, negative = inhibition, hits mostly inhibitors. 370,000 tested, 0.041% active. AmpC hydrolysis of nitrocefin, absorbance 480 nm, 0.01% Triton. P00811;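 also: potency is read from the fitted curve at half-maximal effect; 0% = no-compound wells and -100% = no-enzyme wells; nearly all actives have a fitted effect of over 25% in size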
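20 mM phosphate pH 7.0 + 0.01% (detergent screen) or 0.0001% Triton X-100; 5.3 nM AmpC reagent; cpd preinc 15 min RT; nitrocefin (800 uM stock) to start; A480 q20 s × 4 min; Activity was normalised to no-enzyme and no-compound control wells.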
The depositor's hits bear a star; ? = inconclusive; nt = no result shown; + = active, no number; [ ] = remark or other dose. Unless noted, calls follow the shape of the dose curve; as a rule, active = well fitted curve in the direction sought with a large enough effect; inconclusive = small, poorly fitted or top-dose-only effect, or another doubt; inactive = no such curve, though single readings can be large; an effect the other way counts as inactive or inconclusive.

SMILES | CHX counter | SARS PLP yeast | Shiga inhibitor | AMA1 RON2 block | AmpC inh no detg | AmpC inh detg
CCc1ccc(CC2S/C(=C(\C#N)C(C)=O)NC2=O)cc1 (stereo not given) | 10 | -25% | 37 | 8% | -42% | -6%
Cc1cc(C(=O)CSc2nc3ccc(Cl)cc3[nH]2)c(C)n1CC1CCCO1 (stereo not given) | 13 | -6% | 44 | -11% | -6% | ?
COCc1cc(C)nc(NC2CCCCC2)c1C#N | 5 | -5% | -4 | 0% | -2% | -9%
CC(C)=CCN1CCN(Cc2cnc(N3CCCC3)s2)CC1CCO (stereo not given) | -2 | 0% | -12 | 2% | -15% | 5%
CCOC(=O)Cc1csc(NC(=O)c2ccc3ncsc3c2)n1 | 29* | -1% | 83* | -2% | -17% | 3%
Cc1cc(OCCCn2ccnc2)ccc1C(C)C | 10 | -34% | 17 | ? | -5% | -1%
CC(C)Sc1nc2ccc(Br)cc2[nH]1 | 36* | -3% | 88* | 19% | -18% | 3%
CCOCCc1nn2c(=O)cc(CSCC(=O)Nc3ccccc3)nc2s1 | 21* | 7% | 14 | -10% | -2% | 7%
Cc1ccc(NC(=O)COC(=O)Cn2cnc3c2c(=O)n(C)c(=O)n3C)cc1 | nt | 8% | nt | -7% | -1% | nt
CCOc1ccc(C(=O)OC2CC3CCC(C2)N3C)cc1 (stereo not given) | 22* | -1% | 27 | -2% | 21% | -3%
CSc1ccccc1NC(=O)COc1ccc(Cl)cc1 | 32* | -18% | 48* | 16% | -10% | -7%
Cc1cc(SCC(=O)c2ccccc2)nc(C)n1 | 32* | -7% | 117* | -5% | -9% | -12%
O=S(=O)(NCc1ccccn1)c1cc(C(F)(F)F)ccc1Cl | -2 | -1% | 20 | 30% | -5% | -2%
CCOC(=O)c1cnc(SCc2cccc(C)c2)nc1N | 53* | -5% | 54* | 15% | -18% | 1%
COc1ccc(NC(=O)C/C(C)=N/NC(=O)CCc2ccccc2)c(OC)c1 | 2 | -2% | -5 | 41% | 51% | -8%
O=C(CN(Cc1ccc(F)cc1)C(=O)c1csnn1)NC1CCCC1 | -3 | 14% | -3 | 7% | -5% | 4%
Nc1ccc2c(c1)COc1ccccc1O2 | 16* | -7% | 88* | 4% | -18% | -15%
CCSc1nnc(NC(=O)C2CCN(S(=O)(=O)c3ccccc3C(F)(F)F)CC2)s1 | -3 | 6% | -2 | -6% | -17% | -14%
O=C(CCCCCN1C(=O)CCC1=O)NCc1ccccc1 | 3 | 1% | 3 | 18% | -7% | 2%
Nc1ccccc1C(=O)OCC(=O)N1CCc2ccccc21 | 39* | -4% | 79* | -1% | -28% | 3%
COc1cc(Cl)c(C)cc1NC(=O)CSc1ncc(S(=O)(=O)c2ccc(C(C)(C)C)cc2)c(=O)[nH]1 | nt | nt | nt | nt | nt | -4%
CCOc1ccc(C(C(=O)NC2CCCC2)N(Cc2ccccc2)C(=O)c2nsc(Cl)c2Cl)cc1 (stereo not given) | 15* | ? | 11 | -5% | -34% | -8%
CCC(C)(C)NC(=O)Cc1ccc(C)cc1 | 21* | 16% | 83* | -2% | -7% | -14%
CC1CCCC(C)N1/N=C/c1ccc(N(C)C)cc1 (stereo not given) | 12 | 0% | 24 | -8% | -7%[11.4 µM] | 0%
CCC(=O)NC(=S)Nc1ccc(NC(=O)c2ccc(OC)cc2)cc1 | -2 | 32% | -11 | 26% | -26% | -10%
SMILES | CHX counter | SARS PLP yeast | Shiga inhibitor | AMA1 RON2 block | AmpC inh no detg | AmpC inh detg
Cc1cccc(NC(=O)c2ccc([N+](=O)[O-])o2)n1 | 25* | -7% | 33 | -2% | -16% | -1%
COCCCNC(=S)N1CCC(C(=O)c2ccc(Cl)cc2)CC1 | -3 | -1% | -12 | 36% | 55% | ?
CCOC(=O)C1=CCN(S(=O)(=O)c2ccccc2C)C1c1cccc(C)c1 (stereo not given) | nt | nt | nt | 0% | nt | nt
C/C(N)=C(/C#N)C(=O)CSc1nc2ccc(C)cc2[nH]1 | 56* | -6% | 86* | 21% | -30% | ?
O=C1CN(C(=O)/C=C/c2ccc(Cl)cc2Cl)CCN1 | 34* | 2% | 59* | -7% | 2% | -11%
CCOc1ccc(NC(=O)CSc2nnc(Cc3cccn3C)n2-c2ccc(F)cc2)cc1 | -7 | 19% | -8 | -13% | 97% | -7%
CC(=O)COc1ccc2c(C)c(C)c(=O)oc2c1 | 52* | 4% | 79* | 30% | -2% | -14%
CCOc1ccc(-c2cc(C(=O)OC)[nH]n2)cc1 | 43* | -2% | 89* | -1% | -1% | -9%
Cc1cc(C)n(-c2cc(C(C)(C)C)nc3c(-c4ccc(Cl)cc4)cnn23)n1 | 29* | -29% | 64* | 36% | 60% | ?
Cc1cc(C)cc(OCC(=O)NC2=NCCS2)c1 | 7 | -4% | -3 | -13% | -17% | -21%
COc1cccc(C(=O)N=c2sc3cc(S(C)(=O)=O)ccc3n2C)c1 | 28* | -5% | 80* | 6% | 1% | -3%
C[C@@H]1CN([C@@H](C)CO)S(=O)(=O)c2ccc(-c3ccc(C#N)cc3)cc2O[C@@H]1CN(C)Cc1ccccn1 | nt | nt | nt | 73% | nt | nt
Cc1ccc2nc(SCC3CCCCO3)[nH]c2c1 (stereo not given) | 30* | 0% | 44* | 7% | -21% | -8%
Cc1cccc(-n2cnc3cc([N+](=O)[O-])ccc32)c1 | 12* | -26% | 14 | -11% | -15% | -8%
CC(=O)Nc1ccc(NC(=O)c2cc(-c3ccc(C)cc3O)n[nH]2)cc1 | 3 | 1% | 27 | 10% | -13% | -6%
Cc1ccc(OCC(=O)O/N=C(\N)c2cccnc2)cc1 | 23* | -2% | 68* | -2% | -18% | 2%
Cc1cc2nn(-c3ccc(F)cc3)nc2cc1N | 58* | 3% | nt | -3% | -21% | 0%
O=c1[nH]c2ccccc2nc1-c1ccc(Cl)cc1 | 18* | 0% | 52* | -14% | -25% | ?
c1ccc2nc3c(nc2c1)[nH]c1ccccc13 | 64* | -17% | 103* | 0% | -26% | -2%
Cn1cccc1/C=N/NC(=O)CSc1nc2ccccc2[nH]1 | 20* | 1% | 22 | 12% | -26% | 5%
COC(=O)[C@H](Cc1ccccc1)NC(=O)N1CCC(C)CC1 | 9 | -6% | -10 | 1% | 13% | 0%
CCOC(=O)N1CCN(C(=O)c2cccc(NS(=O)(=O)c3ccc(F)c(F)c3)c2)CC1 | -4 | 0% | 13 | 10% | -14% | -7%
Cc1cc(C)n(-c2nc(NCCO)c3c4c(sc3n2)CCCC4)n1 | 24* | -10% | 26 | 17% | 114% | -6%
